Source: PubChem BioAssay (several laboratories)
Hits are enriched below; roughly 2.1% of the tested compounds scored in any of these assays.
NFkB transloc pot = enhances IL-1B driven NFkB nuclear translocation | 0.3% of 94,000 active | activation, % at 2 µM | HUVEC IL-1B NFkB p65 nuclear translocation imaging | AID 819;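 active means activation above 40%, about the mean plus 3 SD, also judged a hit on visual image review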;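 further: percent activation is computed from the nuclear over cytoplasmic p65 intensity ratio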
HUVEC tox IL1B = HUVEC cytotoxicity counter-screen, IL-1B stimulated; HUVEC cell count loss, Hoechst imaging; cell count reduction, % at 2 µM; 0.41% of 94,000 active;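 active means cell count reduction more than 3 SD above the screen-wide mean, cut at about 70% in these data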
TNAP act DEA = activators of human TNAP at intermediate phosphate acceptor. activation factor at 20 µM. 64,000 tested, under 10 active. purified TNAP, CDP-star luminescence, 100 mM DEA, 30 min; active compounds read high; scale: 0 levamisole-inhibited, 1 vehicle-only enzyme. AID 813;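 active means activation factor of at least 2 at 20 µM, relative to controls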
Target sequence (P05186 whole entry, looked up): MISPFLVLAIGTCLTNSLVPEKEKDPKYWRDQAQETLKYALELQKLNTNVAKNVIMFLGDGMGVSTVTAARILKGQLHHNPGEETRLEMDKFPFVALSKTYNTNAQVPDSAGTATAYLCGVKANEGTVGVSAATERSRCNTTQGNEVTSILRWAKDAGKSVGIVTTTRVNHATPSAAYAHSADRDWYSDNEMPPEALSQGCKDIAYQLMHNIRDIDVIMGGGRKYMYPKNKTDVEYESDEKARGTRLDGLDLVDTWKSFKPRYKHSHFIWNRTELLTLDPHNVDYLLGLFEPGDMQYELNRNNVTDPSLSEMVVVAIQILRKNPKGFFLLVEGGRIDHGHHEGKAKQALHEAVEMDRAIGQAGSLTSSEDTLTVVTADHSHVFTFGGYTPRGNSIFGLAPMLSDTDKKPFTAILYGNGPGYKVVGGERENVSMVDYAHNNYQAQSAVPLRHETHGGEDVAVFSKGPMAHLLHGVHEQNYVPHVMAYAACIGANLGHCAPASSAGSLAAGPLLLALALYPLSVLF
NFkB transloc inh = blocks IL-1B driven NFkB nuclear translocation in HUVEC cells | 0.43% of 94,000 active | inhibition, % at 2 µM | HUVEC IL-1B NFkB p65 nuclear translocation imaging;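 active means inhibition above about 30% together with a positive call from visual inspection of the well image, limit read from the data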;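 further: nuclear over cytoplasmic p65 intensity ratio measured by imaging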
PLAP activator = activates human placental alkaline phosphatase | activation fold at 20 µM | AID 696 | P05187 | purified PLAP enzyme, luminescent substrate read-out; active compounds read high | 1.2% of 96,000 active; in the data active means activation fold above about 2
Each line names hits and unclear results; the compound was inactive in the other large screens.

COC(=O)Cc1cc(=O)[nH]c(Nc2nc3ccccc3o2)n1	PLAP activator 2.6
CCOC(=O)N1CCN(C(=O)c2cccc(NC(=O)c3ccco3)c2)CC1	none
CCc1nnc(NC(=O)[C@@H](NC(=O)c2cccc(S(=O)(=O)N3CCOCC3)c2)C(C)C)s1	none (no result: TNAP act DEA)
Cc1cc(=O)n(-c2ccc3ccccc3n2)[nH]1	PLAP activator 2.3
S=C(Nc1ccc(N2CCOCC2)cc1)Nc1ccc2nc(-c3ccco3)c(-c3ccco3)nc2c1	NFkB transloc inh 45 (no result: TNAP act DEA)
CCC(C)OC(=O)C1=C(C)O[C@]23OC(N)=C(C#N)[C@]12C(=O)c1ccccc13 (some centres not stated)	none (no result: TNAP act DEA, PLAP activator)
CCOC(=O)C1=C(C)N2C(=C(C#N)[C@@H]1c1ccc(C(=O)OC)cc1)SC[C@@]2(O)C(C)(C)C	none
CCCC(=O)C1=C(O)C(C(=O)OC)C(C)(C)CC1=NC(C)(C)C (configuration not stated)	NFkB transloc inh 45 (no result: TNAP act DEA)
O=c1nc2ccccc2c2n1CC(CN1CCN(c3ccccc3F)CC1)N2 (configuration not stated)	none (no result: TNAP act DEA)
Cn1c(=O)c2cc(S(=O)(=O)N3CCC(c4ccccc4)CC3)ccc2n(C)c1=O	none
COc1ccccc1N1CCN(C(c2cccs2)C(C)NC(=O)c2cccs2)CC1 (configuration not stated)	none (no result: TNAP act DEA, PLAP activator)
COCc1[nH][nH]c(=O)c1C=Nc1ccccc1	PLAP activator 2 (no result: TNAP act DEA)
CCCc1cc(-c2[nH]ncc2-c2ccc3c(c2)OCCCO3)c(O)cc1O	PLAP activator 2.6
O=C(Nc1ccccc1Sc1ccccc1)c1ccccc1F	none (no result: TNAP act DEA, PLAP activator)
CCOC(=O)N1CCC(N2CCN(S(=O)(=O)c3ccc(NC(C)=O)cc3)CC2)CC1	none
CC1=C(C#N)c2nc(N)c(C#N)c(C)c2/C1=C\c1ccccc1	none (no result: NFkB transloc pot, HUVEC tox IL1B, NFkB transloc inh, PLAP activator)
O=C(c1ccc(F)cc1)c1cn[nH]c1-c1ccccc1O	PLAP activator 2.5
CSCCC(NC(=O)OC(C)(C)C)C(=O)NC(C(=O)NC(CC(C)C)C(N)=O)C(C)C (configuration not stated)	none (no result: TNAP act DEA)
CCOc1cc(C(c2c(C)[nH][nH]c2=O)c2c(C)[nH][nH]c2=O)ccc1OC(=O)c1cccc([N+](=O)[O-])c1	none (no result: TNAP act DEA)
Cc1ccccc1NC(=O)CN1C(=O)COc2ccc(Cl)cc21	none
CCN1CC=C2C(C1)C(c1ccc(Cl)s1)C(C#N)=C(N)C2(C#N)C#N (configuration not stated)	none
O=C(CSc1ncn[nH]1)N1CCN(S(=O)(=O)c2ccc(Cl)cc2)CC1	PLAP activator 2.1 (no result: TNAP act DEA)
CCN(c1ccc(OC)cc1)S(=O)(=O)c1ccc2c(c1)CCN2C(=O)CCC(=O)O	none
CCn1c(COc2ccc(C)cc2)nnc1SCC(=O)Nc1ccc2c(c1)OCCO2	none
COc1ccc(CNC(=O)C(c2ccc(C)o2)N(C(=O)c2csnn2)c2ccc(C(C)C)cc2)cc1 (configuration not stated)	none (no result: TNAP act DEA)
Cc1ccc(OCc2nc(-c3ccccn3)n[nH]2)cc1	PLAP activator 2.6 (no result: TNAP act DEA)
CCOC(=O)CNc1nc(C#N)nc(N2CCOCC2)n1	none
Cc1nn(C)c(C)c1S(=O)(=O)N(CC(=O)NC1CCCCCC1)c1ccc(C(C)C)cc1	none (no result: TNAP act DEA)
COC(=O)C1CCN(C(=O)COC(=O)c2n[nH]c3ccccc23)CC1	none (no result: PLAP activator)
CCn1c(-c2cc(-c3ccc(OC(C)C)cc3)nc3ccccc23)n[nH]c1=S	PLAP activator 2.2 (no result: TNAP act DEA)
CCOC(=O)C1C(=O)Nc2nc3ccccc3n2C1C(C)C (configuration not stated)	none
O=C(NNC(=O)c1cc(-c2ccccc2)nc2ccccc12)Nc1cccc(Cl)c1	none (no result: TNAP act DEA)
Cn1nnnc1SCc1nc2ccccc2[nH]1	none
CC1CCN(C(=O)c2scc3c2OCCO3)CC1	none
O=S(=O)(/C=C/c1ccccc1)Oc1ccccc1	none (no result: TNAP act DEA)
CCCCC(=O)Nc1sc2c(c1C(=O)OCC)CCC(C=O)=C2Cl	NFkB transloc inh 88.4 (no result: TNAP act DEA)
C=CCNCc1cccn1-c1sc2c(c1C#N)CCCC2	NFkB transloc inh 30.6
COc1ccccc1NC(=O)N1CCN(c2ccccc2F)CC1	none
CC(=O)Nc1nnc(SCc2ccc(F)cc2)s1	HUVEC tox IL1B 80 (no result: TNAP act DEA)
CCCn1c(=O)c(C(=O)NCc2ccccn2)c(O)c2ccccc21	HUVEC tox IL1B 84.6
CCC(C)NS(=O)(=O)c1ccc(OCC(=O)NCc2cccnc2)cc1 (configuration not stated)	HUVEC tox IL1B 80, NFkB transloc inh 98
CCCNC(=S)Nc1ccc(Br)cc1	HUVEC tox IL1B 92 (no result: TNAP act DEA)
Cc1ccc(NC(=O)COC(=O)CCC(=O)c2cccs2)cc1S(=O)(=O)N1CCOCC1	NFkB transloc pot 48 (no result: TNAP act DEA)
Cc1noc(C)c1COc1ccc(C(=O)OCC(=O)Nc2ccc3ccccc3c2)cc1	HUVEC tox IL1B 92 (no result: TNAP act DEA)
Cc1cccc2cc(CN(Cc3nnnn3Cc3ccco3)C3CCCC3)c3nnnn3c12	none
CCOC(=O)c1ccc2c(c1)nc(COc1ccc(OC)cc1)n2CC	none (no result: TNAP act DEA)
CCOC(=O)Cc1[nH]nc2c1C(c1cccc(OC)c1OC)C(C#N)=C(N)O2 (configuration not stated)	PLAP activator 2.2 (no result: NFkB transloc pot, HUVEC tox IL1B, NFkB transloc inh)
Cc1csc(NC(=O)c2ccccc2C(=O)O)n1	HUVEC tox IL1B 86
COC(=O)C(Cc1ccc(O)cc1)NC(=O)c1ccccc1 (configuration not stated)	none (no result: TNAP act DEA)
CC(C)(C)NC(=O)C1N(c2cccnc2)C(=O)C2C(C(=O)Nc3ccccc3F)C3(C)C=CC21O3 (configuration not stated)	none
CCOc1ccc(/C(O)=C2/C(=O)C(=O)N(c3nc(C)c(C)s3)C2c2ccco2)cc1 (configuration not stated)	NFkB transloc inh 46
O=c1/c(=C/c2ccco2)sc2nc(-c3ccccc3Br)nn12	PLAP activator 2.2 (no result: NFkB transloc pot, HUVEC tox IL1B, NFkB transloc inh)
CC(Oc1ccccc1)C(=O)NCc1cccnc1 (configuration not stated)	none
CCCNC(=O)N1CCC(C(=O)c2cccc(F)c2)CC1	none (no result: TNAP act DEA)
CCN1CCN(C(C(=O)NC2CCCCC2)c2ccc(Cl)cc2)CC1 (configuration not stated)	none (no result: TNAP act DEA)
O=C(CN1CCN(S(=O)(=O)c2ccc(Cl)cc2)CC1)NC(=O)NC1CCCCC1	PLAP activator 2 (no result: TNAP act DEA)
COc1ccc(NC(=O)CSc2nc3ncccc3[nH]2)cc1OC	PLAP activator 2 (no result: TNAP act DEA)
N#CC(c1cccc(Cl)c1)c1ncc(C(F)(F)F)cc1Cl (configuration not stated)	none (no result: TNAP act DEA)
COc1cccc(Cn2c(NCC(C)C)nc3c2c(=O)n(C)c(=O)n3C)c1	HUVEC tox IL1B 73.5 (no result: PLAP activator)
Cn1nc(C(F)(F)F)c(C(=O)Nc2ccc(F)cc2F)c1Sc1ccc(Cl)cc1	none (no result: NFkB transloc pot, HUVEC tox IL1B, TNAP act DEA, NFkB transloc inh)
CC1C/C(=N/O)C(C)CN1 (configuration not stated)	none (no result: TNAP act DEA)
Cc1ccc(SC(C)C(=O)Nc2ncn[nH]2)cc1 (configuration not stated)	PLAP activator 2.1
COc1ccc(/C=C/C(=O)c2ccc(NC(=O)c3cccs3)cc2)cc1OC	none (no result: TNAP act DEA)
COc1ccc(-c2nc(C(N)=O)c3[nH]c(=O)n(-c4ccccc4OC)c3n2)c(OC)c1	PLAP activator 2.4
CS(=O)(=O)Nc1ccc2c(c1)C(=O)OC2	NFkB transloc pot 57
CN(C)CCOC(=O)Cc1ccc(Cl)cc1	none
CN(C)c1nc(SCc2ccc(Cl)cc2)nc2c1CCCC2	none (no result: TNAP act DEA)
Cc1cc2ccccc2n1CCNC(=O)c1cccs1	NFkB transloc inh 59
Cc1cc(C)c(S(=O)(=O)Nc2ccc3c4c(cccc24)CC3)c(C)c1	NFkB transloc inh 42 (no result: TNAP act DEA)
O=S(=O)(c1cccc(NC(=S)Nc2ccc(Br)cc2Cl)c1)N1CCOCC1	none (no result: TNAP act DEA)
